In ChEMBL document CHEMBL3988442, “University of Dundee, Small-Polar-MMV Screening Library” (2021):

What follows are compounds tested against T1, Aspartate--tRNA(Asp/Asn) ligase (Mycobacterium tuberculosis (strain ATCC 25618 / H37Rv)) (UniProt P9WFW3) (assay: Assay for Asp RNA synthetase-1 from Mycobacterium tuberculosis). Conditions: 30 µM.
T1 sequence (whole entry): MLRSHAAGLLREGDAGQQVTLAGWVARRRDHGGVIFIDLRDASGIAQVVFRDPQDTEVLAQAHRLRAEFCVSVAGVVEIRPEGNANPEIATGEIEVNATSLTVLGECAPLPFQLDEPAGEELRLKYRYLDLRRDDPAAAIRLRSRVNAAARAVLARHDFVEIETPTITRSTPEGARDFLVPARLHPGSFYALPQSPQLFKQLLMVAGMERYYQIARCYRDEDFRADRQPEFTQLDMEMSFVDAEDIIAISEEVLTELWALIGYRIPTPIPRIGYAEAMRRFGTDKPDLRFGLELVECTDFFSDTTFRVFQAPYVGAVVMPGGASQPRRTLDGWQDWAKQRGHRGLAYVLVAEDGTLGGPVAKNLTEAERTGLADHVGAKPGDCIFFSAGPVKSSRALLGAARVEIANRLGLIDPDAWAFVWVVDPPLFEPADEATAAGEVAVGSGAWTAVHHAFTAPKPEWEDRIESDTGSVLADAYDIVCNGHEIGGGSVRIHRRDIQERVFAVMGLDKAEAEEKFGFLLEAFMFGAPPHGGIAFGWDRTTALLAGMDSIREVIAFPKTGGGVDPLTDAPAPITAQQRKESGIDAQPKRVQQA
Assay type: functional
Parameters: scale not given: direction of the effect not stated beside the values

Structure (SMILES) | Percent Effect
COc1cccc2cc(CNC(=O)N3CCCC(O)C3)oc12 (stereo not given) | -4.17%
CC(NC(=O)CCOc1ccccc1Cl)c1nnc2n1CCC2 (stereo not given) | -1%
Cc1cnn(CC2CN(c3ncnc4ccccc34)CCO2)c1 (stereo not given) | -7%
Cc1ncc(CNC(=O)N(C)C2CCN(c3ccccc3)C2=O)s1 (stereo not given) | -3.19%
O=C1CCSCC(C(=O)N2CCOCC2)N1 (stereo not given) | 1.64%
CCN(Cc1cccc(Cl)c1)Cn1nc(C)c2c(C)onc2c1=O | -2.62%
N#Cc1cccc(SCCS(N)(=O)=O)c1 | 0.306%
Cc1ccc(CNC(=O)Cn2ncc3c2c(C)nn3C)cc1 | -3.46%
CCC(=O)N1CCC(c2nnc(Cn3cncn3)n2C2CC2)CC1 | -3.04%
Cc1cc(C)n2cc(CN3CCCC3Cn3nc(C)nc3C)nc2n1 (stereo not given) | -2.84%
CCOC(=O)N1CCN(c2nc(NCCCO)c3ccccc3n2)CC1 | 1.68%
CC(C)(C)c1noc(CN2CCN(C(=O)c3cccs3)CC2)n1 | 0.425%
CN1CCc2cc(C(CNS(=O)(=O)c3cccs3)N3CCCC3)ccc21 (stereo not given) | -0.102%
COCCN1C(=O)[C@]2(CC[C@@H]3CN(C(=O)NCC(C)C)C[C@@H]32)N=C1C | -3.99%
Cc1ccc(CNC(c2ccccc2)c2nccn2C)cc1C (stereo not given) | 1.11%
c1cnnc(N2CCCC2CNc2ncnc3c2CCC3)c1 (stereo not given) | -0.597%
O=C(CCn1cnnc1)N1CCCC(c2ncc[nH]2)C1 (stereo not given) | 5.32%
CCc1c(C(=O)NC2CCS(=O)(=O)C2)cnn1-c1ccc(F)cc1 (stereo not given) | -1.69%
FC(F)(F)C1CCc2nnc(CNCc3ccsc3)n2C1 (stereo not given) | -0.0705%
O=C(CCN1CCCC1C1CCCCC1)N1CCc2sccc2C1 (stereo not given) | 2.02%

What follows are compounds tested against Shiga toxin 2 (Escherichia coli O157:H7) (UniProt P09385+P09386) (assay: E. coli 0.157:H7 Shiga Toxin SOP - stx2 screening assay). Conditions: 30 µM.
Assay type: functional
Parameters: scale not given: direction of the effect not stated beside the values

Structure (SMILES) | Percent Effect
Cc1nc(C)n(CC2CN(Cc3cccc(C#N)c3)CCO2)n1 (stereo not given) | 20.9%
COc1ccc(CC(=O)N(C)Cc2nnc3ccccn23)cc1 | 2.4%
Cc1cn2nc(N3CCCC3CC(C)(C)C)sc2n1 (stereo not given) | 22.9%
O=c1[nH]c(CCN2CCCC(Cn3cncn3)C2)nc2ccccc12 (stereo not given) | -25.8%
Cc1noc(C2CCN(C(=O)CCc3nccs3)CC2)n1 | -79.2%
Cc1n[nH]cc1CNc1ccc2c(c1)CN(C(=O)OC(C)(C)C)CC2 | -13.2%
O=C(Nc1ccccn1)N(CCO)Cc1ccsc1 | 31.7%
NC(=O)c1ccc2c(c1)nc1n2CCN(Cc2ccco2)C1 | -31.5%
Cc1ccc(OC2(C(=O)O)CCN(C(=O)c3ccc(F)cc3)CC2)cn1 | 10.4%
COc1cccc(CN2CCC(c3nccn3C(C)C)CC2)c1 | -26.4%
CCOc1ccccc1C(=O)NS(=O)(=O)c1ccc2c(c1)OCCCO2 | 19.9%
COCCNC(=O)[C@@H]1CC[C@@H]2[C@@H](CCN2Cc2cnn(C)c2)O1 | -20.8%
CN(c1ccc(F)c(F)c1)S(=O)(=O)c1cc(C(=O)O)cs1 | 20.8%
O=C(C1CCS(=O)(=O)C1)N1CCN(c2cnccn2)CC1 (stereo not given) | 25.5%
O=C1N(c2ccccc2)Cc2nc(=O)[nH]n21 | -29.1%
CCN1CC2(CCNCC2)COc2ccccc2S1(=O)=O | -27.7%
COc1ccc2nnc(CCCC(=O)NCCC3=CCCCC3)n2n1 | -54.6%
CC(=O)NCCc1cc(N2CCN(C(C)=O)CC2)nc(C2CC2)n1 | -16%
Cc1cnn(CCNCC(O)COc2ccc(Cl)cc2)c1 (stereo not given) | -37.4%
CCn1ccnc1CN1CCN(CC(=O)NC(=O)NC2CC2)CC1 | 24.4%

Structure (SMILES) | Percent Effect
COc1cccc2cc(CNC(=O)N3CCCC(O)C3)oc12 (stereo not given) | -15.3%
CC(NC(=O)CCOc1ccccc1Cl)c1nnc2n1CCC2 (stereo not given) | 22.6%
Cc1cnn(CC2CN(c3ncnc4ccccc34)CCO2)c1 (stereo not given) | 6.94%
Cc1ncc(CNC(=O)N(C)C2CCN(c3ccccc3)C2=O)s1 (stereo not given) | 24.6%
O=C1CCSCC(C(=O)N2CCOCC2)N1 (stereo not given) | 3.97%
CCN(Cc1cccc(Cl)c1)Cn1nc(C)c2c(C)onc2c1=O | 21.7%
N#Cc1cccc(SCCS(N)(=O)=O)c1 | -7.47%
Cc1ccc(CNC(=O)Cn2ncc3c2c(C)nn3C)cc1 | -20.9%
CCC(=O)N1CCC(c2nnc(Cn3cncn3)n2C2CC2)CC1 | -2.15%
Cc1cc(C)n2cc(CN3CCCC3Cn3nc(C)nc3C)nc2n1 (stereo not given) | 5.36%
CCOC(=O)N1CCN(c2nc(NCCCO)c3ccccc3n2)CC1 | -29.9%
CC(C)(C)c1noc(CN2CCN(C(=O)c3cccs3)CC2)n1 | 6.49%
CN1CCc2cc(C(CNS(=O)(=O)c3cccs3)N3CCCC3)ccc21 (stereo not given) | -6.23%
COCCN1C(=O)[C@]2(CC[C@@H]3CN(C(=O)NCC(C)C)C[C@@H]32)N=C1C | -11.7%
Cc1ccc(CNC(c2ccccc2)c2nccn2C)cc1C (stereo not given) | 14.8%
c1cnnc(N2CCCC2CNc2ncnc3c2CCC3)c1 (stereo not given) | 2.94%
O=C(CCn1cnnc1)N1CCCC(c2ncc[nH]2)C1 (stereo not given) | -29.4%
CCc1c(C(=O)NC2CCS(=O)(=O)C2)cnn1-c1ccc(F)cc1 (stereo not given) | 9.21%
FC(F)(F)C1CCc2nnc(CNCc3ccsc3)n2C1 (stereo not given) | 3.92%
O=C(CCN1CCCC1C1CCCCC1)N1CCc2sccc2C1 (stereo not given) | 8.04%
